Screening results from PubChem.
Most compounds without a hit are left out; they make up all but 6.6% or so of the library.
FBA Mtb inh: inhibitors of M. tuberculosis fructose-bisphosphate aldolase; inhibition, % at 1 µM; P9WQA3; 360,000 tested, 2.3% active; purified M. tuberculosis FBA, fluorescence read-out; in the data active = inhibition above about 27%
BoNT-A LC inh2: inhibitors of Botulinum neurotoxin A light chain protease; multiplex microsphere protease substrate cleavage, flow cytometry; 360,000 tested, 0.17% active; inhibition, % at 10 µM
Bead autofluor: compound fluorescence in toxin protease inhibitor counterscreen; fluorescence intensity (no concentration beside the values); compound autofluorescence counterscreen, microsphere flow cytometry; active compounds read high; 360,000 tested, 3.1% active; in the data active = fluorescence intensity above about 16000; inconclusive = no clear call, values can overlap the other calls
BoNT F protease: BoNT F light chain protease inhibition. Multiplex microsphere protease cleavage assay, flow cytometry. inhibition, % at 10 µM. 360,000 tested, 0.22% active. AID 588497; in the data active = inhibition above about 35%, passing the limit was not always enough; inconclusive = no clear call, values can overlap the other calls
GDH-TPI counter: counter-screen for M. tuberculosis FBA inhibitors: GDH-TPI coupled enzymes; 360,000 tested, 1.2% active; AID 588335; GDH-TPI coupled enzyme counterscreen, NADH absorbance; inhibition, % at 4.8 µM; in the data active = inhibition above about 30%
Anthrax LF prot: inhibitors of Bacillus anthracis lethal factor protease | multiplex microsphere protease cleavage assay, LF | inhibition, % at 10 µM | 360,000 tested, 0.12% active | AID 588501
Each line names hits and unclear results; the compound was inactive in the other large screens. Cut-off read from the data, not from the text of the source, unless noted: active = inhibition above about 30%; inconclusive = no clear call, values can overlap the other calls; inactive = below that.

Cn1c(=O)cc(OCC(=O)N2CCN(c3cccc(C(F)(F)F)c3)CC2)c2ccccc21	Bead autofluor 20645
c1ccc(-c2nnc(CSc3nnc(-c4cccs4)o3)o2)cc1	Bead autofluor 22467
CC(=O)c1cccc(NC(=O)Nc2cnn(Cc3ccc(Cl)cc3Cl)c2)c1	Bead autofluor 22775
COc1ccc(CNC2CCCCC2C)c(OC)c1 (configuration not stated)	Bead autofluor 22181
Cc1ccc(-c2[nH]nc3c2C(c2ccc(OC(=O)N4CCOCC4)cc2)C(C#N)=C(N)O3)cc1 (configuration not stated)	BoNT-A LC inh2 inconclusive, Bead autofluor 16622
COc1ccc(/C=N/NC(=O)c2ccc3ccccc3c2)cc1OS(=O)(=O)c1ccc(NC(C)=O)cc1	GDH-TPI counter 36
Cc1nnc2ccc(N3CCC4(CC3)OCCO4)nn12	BoNT-A LC inh2 inconclusive, Bead autofluor 23146
COC(=O)c1ccccc1OCC(=O)NC1CCCCC1	Bead autofluor 21631
O=C(Cn1c(C(F)(F)F)nc2ccccc21)NCCN1CCCC1	Bead autofluor 22679
Cc1cc(C)c(C#N)c(N2CCN(Cc3ccccc3)CC2)n1	Bead autofluor 23816
O=c1c2c(nc3c(-c4cccc5ccccc45)c[nH]n13)CCC2	FBA Mtb inh 129
CCN(CC)c1ccc(NC(=O)Nc2cccc(C(C)=O)c2)cc1	Bead autofluor 19762
Cc1nn(C)c(C)c1S(=O)(=O)N1CCC(C(=O)NC2CCCc3ccccc32)CC1 (configuration not stated)	none
CCCC(C(=O)NC1CCCC1)N(C(=O)Cn1nnc(-c2ccc(C)o2)n1)C1CCCC1 (configuration not stated)	Bead autofluor 25114
CCOCCCNC(=O)c1ccc(-n2c(=S)[nH]c3ccccc3c2=O)cc1	none
C[C@H](CO)N1C[C@H](C)[C@@H](CN(C)Cc2ccncc2)Oc2c(cccc2N(C)C)C1=O	none
COCCCNC(=S)Nc1ccc2nc(N3CCOCC3)cc(C)c2c1	none
O=C(O)CC1S/C(=N/N=C/c2ccc([N+](=O)[O-])cc2)N(c2ccc(O)cc2)C1=O (configuration not stated)	none
O=C(O)C1C(=O)NCC1c1ccccc1 (configuration not stated)	none
CC1CCN(CCNC(=S)Nc2ccc(Cl)cc2)CC1	none
Cc1cccc(N2CN=c3s/c(=C\c4ccncc4)c(=O)n3C2)c1	none
COc1ccc(/C=C2\SC(N3CCCCC3)=NC2=O)cc1	GDH-TPI counter 47
CCOC(=O)CN(C(=O)CSc1nnc2c(n1)[nH]c1ccc(OC)cc12)c1ccc(F)cc1	Bead autofluor 22990
CN(C)C(=O)c1cccc(-c2cccc(-c3nc(C(=O)NCc4ccccc4)cc4c3[C@@H](CCO)N(S(=O)C(C)(C)C)C4)c2)c1 (some centres not stated)	none (no result: GDH-TPI counter)
CCCN(CCO)Cc1ccc(Cl)c(Cl)c1	none
O=C1c2ccccc2C2N1CCCN2C(=O)c1sc2ccccc2c1Cl (configuration not stated)	none
CC(=O)c1ccc(Nc2nc(C(N)C3CCCCC3)cs2)cc1 (configuration not stated)	GDH-TPI counter 34
O=C(O)c1c(-c2ccccc2)oc2ccc(O)cc12	none
Cc1cc(N/N=C/c2ccc(F)cc2)nc(-n2nc(C)cc2C)n1	none (no result: BoNT-A LC inh2, Bead autofluor, BoNT F protease, Anthrax LF prot)
CC(C)c1[nH]nc2c1C(c1cccc(OC(=O)N3CCOCC3)c1)C(C#N)=C(N)O2 (configuration not stated)	none
O=C(NCCO)c1cccc(-c2cnc3cccnn23)c1	FBA Mtb inh 156
CCNC(=S)NNC(=O)c1csc(C)c1	none
COc1ccccc1NC(=O)C1CCN(S(C)(=O)=O)CC1	none
CN1c2ccccc2C(O)=C(C(=S)Nc2ccc(F)c(Cl)c2)S1(=O)=O	GDH-TPI counter 31
CC(C)(C)NC(=O)NC(=O)CSc1n[nH]c(-c2ccccc2Br)n1	none
CNC(=O)NC1CCCc2ccccc21 (configuration not stated)	Bead autofluor 23281
O=C1CC(c2cccc(Cl)c2)C(n2cncn2)C(=O)C1C1NCCc2ccccc21 (configuration not stated)	none
CC(C)(C)C(=O)Nc1ccc(S(=O)(=O)N2CCCC2)cc1	FBA Mtb inh 182.3, BoNT F protease inconclusive
Cn1c(N)c(C(=O)CSc2nn(-c3ccc(F)cc3)c(=S)s2)c(=O)n(C)c1=O	none
CCC(CC)C(=O)Nc1nnc(S(=O)(=O)Nc2ccccc2C)s1	none
O=C(c1ccco1)N1CCN(CCCCOc2cccc3ccccc23)CC1	none
c1ccc(CCN2CN=C(Nc3nc4ccccc4s3)NC2)cc1	BoNT-A LC inh2 inconclusive, BoNT F protease inconclusive
CCOC(=O)C1CCN(C(=O)c2cccnc2Cl)CC1	Bead autofluor 20039
O=C1NC2(CCCC2)C(=O)N1CC(=O)N(Cc1ccccc1)c1ccccc1	Bead autofluor inconclusive, Anthrax LF prot inconclusive
C=CCNC(=S)NNC(=O)c1cccn(Cc2ccc(Cl)cc2Cl)c1=O	BoNT-A LC inh2 inconclusive, Bead autofluor 22647
O=S(=O)(Nc1cccnc1Cl)c1ccc2c(c1)OCCO2	BoNT-A LC inh2 inconclusive, Bead autofluor 16615
COc1ccc(-c2oc3ccccc3c2C(=O)OCc2ccc([N+](=O)[O-])cc2)cc1	none
COc1ccc(OC)c(CC(=O)O)c1	BoNT-A LC inh2 inconclusive, Bead autofluor 23906
CSc1ccccc1NS(=O)(=O)c1ccc2c(c1)OCCO2	Bead autofluor 20835
CC(=O)Nc1ccc2c(c1)CN(c1cc(C)ccc1C)CO2	none
O=C(O)c1cccc2c1C(=O)c1ccc(N3CCN(Cc4ccc5c(c4)OCO5)CC3)cc1S2(=O)=O	none
CCc1nnc(NC(=O)C2CC(=O)N(c3ccc(C)cc3)C2)s1 (configuration not stated)	none
CCOC(=O)Cc1[nH]nc2c1C(c1cc(OC)ccc1OC)C(C#N)=C(N)O2 (configuration not stated)	Bead autofluor 21991
c1ccc2c(c1)CCCN2c1nc2ccccc2n2cnnc12	GDH-TPI counter 36
CCOc1ccc(CNC(=S)N/N=C/c2ccc(OC)c(OC)c2)cc1	GDH-TPI counter 42
N#Cc1cc(C#N)c(N2CCN(c3cccc(Cl)n3)CC2)nc1N	Bead autofluor 19498
COc1ccc(CCNC(=S)Nc2cccc3ccccc23)cc1	none
CNc1cncc(-c2ccc(O)cc2)n1	FBA Mtb inh 131
Cc1ccn(CC(=O)N2CCCC(N3CCN(c4cccc(C(F)(F)F)c4)CC3)C2)n1 (configuration not stated)	none
Cc1ccn2cc(-c3cccc(S(=O)(=O)N4CCCC4)c3)nc2c1	none
Nc1nc(Cl)cc(N2CCCC2)n1	none
Cc1cc(OCC(=O)O)c2c3c(c(=O)oc2c1)CCCC3	FBA Mtb inh 185
O=C(CSc1nc(-c2ccco2)cc(C(F)(F)F)n1)NCCCN1CCOCC1	none
Cn1nccc1/C=C(/C#N)S(=O)(=O)c1ccccc1	Bead autofluor inconclusive
O/N=C/c1ccc2cccc(OCc3ccccc3)c2n1	none
Cc1cc(C)c(S(=O)(=O)N2CCN=C2c2ccccc2)cc1C	Bead autofluor 22172
CC(=NC1CC1)C1=C(O)c2ccccc2C1=O	BoNT-A LC inh2 inconclusive, Bead autofluor 22929, GDH-TPI counter 38
